# Hits are enriched below; roughly 1.2% of the tested compounds scored in any of these assays.
# RGS12 GoLoco inh: inhibitors of human Gai1-RGS12 GoLoco interaction (red fluorophore). Gai1:RGS12 GoLoco peptide FP, rhodamine, 10 min. P63096. Potency, µM (top dose mostly 61.6 µM), without a hit: at the top dose activity, negative = inhibition, most hits filed as inhibitors. actives 0.44% (n = 230,000). AID 880; active means well fitted inhibition curve with a large enough effect, not every such curve was filed as active; inactive means no such curve, though single readings can be large or run the other way; further: potency means the concentration at half of the fitted maximal effect; nearly all actives have a fitted effect of over 30% in size
# GCN5L2 inh: inhibitors of human GCN5L2 histone acetyltransferase | AID 504327 | Q92830 | Potency, µM (series often up to 58.9 µM), for the others: at the top dose activity change, negative = inhibition, hits mostly inhibitors | GCN5L2 HAT assay, ThioGlo1 CoA-SH fluorescence | actives 0.21% (n = 390,000); further: potency means the concentration at half of the fitted maximal effect
#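 Free CoA generated was detected with ThioGlo1 (50uM) fluorescence at Ex340nm/Em540nm, read immediately and after 20 min at room temperature. Enzyme, 20 nM in HEPES pH 7.5 buffer, saw compounds 15 min before adding 75uM H3(1-25) peptide and 70uM acetyl-CoA.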
# PI4K2A inh: blocks human PI4K2A kinase activity. purified PI4K2A, ADP-Glo luminescence, 1 h; active compounds read low. Q9BTU6. AID 1346378. activity change, negative = inhibition, % at 76.9 µM. actives 0.13% (n = 420,000); in the data active means activity change below about -50%; inconclusive means mostly about -30% to -49%;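 further: -100% = wells without enzyme as full effect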
# Target sequence (Q9BTU6 whole entry, looked up): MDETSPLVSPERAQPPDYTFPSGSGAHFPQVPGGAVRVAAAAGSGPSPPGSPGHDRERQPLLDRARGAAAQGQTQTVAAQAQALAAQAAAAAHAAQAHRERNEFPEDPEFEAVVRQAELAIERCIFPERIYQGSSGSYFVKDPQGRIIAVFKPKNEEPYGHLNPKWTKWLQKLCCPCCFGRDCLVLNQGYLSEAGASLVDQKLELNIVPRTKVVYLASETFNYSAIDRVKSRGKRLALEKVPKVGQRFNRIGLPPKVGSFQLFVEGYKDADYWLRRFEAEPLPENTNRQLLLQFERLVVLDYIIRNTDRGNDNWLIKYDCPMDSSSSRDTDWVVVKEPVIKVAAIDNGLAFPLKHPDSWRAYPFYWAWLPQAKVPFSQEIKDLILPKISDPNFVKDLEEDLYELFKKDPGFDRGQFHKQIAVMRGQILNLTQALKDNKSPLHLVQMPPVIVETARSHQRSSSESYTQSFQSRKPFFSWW
#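 ADP-Glo luminescence measured ADP generated by PI4K2A enzyme (4 ug/mL before mixing) with 1.2 mM PI substrate (pre-mix) and 300 microM ATP (pre-mix). Tris pH7.5 buffer with MgCl2, Triton X-100; 1 h reaction at ambient temperature.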
# PI5P4Ka inh: blocks human PI5P4K alpha kinase activity; P48426; PI5P4Kalpha enzyme, ADP-Glo luminescence, 60 min; active compounds read low; max response, %; actives 1.2% (n = 330,000); AID 652105; active means max response of -50% or lower; inconclusive means between -30% and -50%; inactive means -30% or higher; further: value at the top dose of about 77 µM
#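 Controls without substrate or without enzyme flank wells where PI5P4Kalpha converts substrate using 5 microM ATP (final). Incubation lasts 60 minutes at room temperature; ADP formed is read by ADP-Glo luminescence.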
# Tb PGK inh: blocks T. brucei phosphoglycerate kinase; P07378; PGK/GAPDH coupled, Kinase-Glo luminescence, 60 min; Potency, µM (doses to about 57.5 µM), for the others: top-dose activity change, negative = inhibition, hits mostly inhibitors; actives 0.043% (n = 380,000); AID 602233; further: potency means the concentration at half of the fitted maximal effect; nearly all actives have a fitted effect of over 60% in size
#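 Recombinant glycosomal PGK reaction used 1,3-bisphosphoglycerate generated in-well by GAPDH (100nM final) in 100mM TEA pH 7.6, 5mM MgCl2, 0.01% Tween-20. After 60 minutes at room temperature, ATP was read by Kinase-Glo Plus luminescence end-point.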
# Pin1 inh: human Pin1 inhibition; Q13526; Pin1 FP peptide displacement, HiFluor488, 10 min; Potency, µM (titrated, usually from 115 µM), without a hit: at the top dose activity, negative = inhibition, usual class: inhibitors; actives 0.009% (n = 390,000); AID 504891; active means well fitted inhibition curve with a large enough effect in the polarisation, with a control signal flat, not every such curve was filed as active; inconclusive means small, poorly fitted or top-dose-only effect, or effect the other way, or a change in a side signal; inactive means no such curve, though single readings can be large or run the other way; the % refers to the polarisation; further: potency means the concentration at half of the fitted maximal effect
# * marks the source's active call; other numbers are inactive results; i = inactive; u = inconclusive; x = no result shown; ! = repeats disagree; [ ] = dose if it differs, or a comment. Unless noted, the call rests on the fitted dose curve; in most records, active means well fitted curve in the direction sought with a large enough effect; inconclusive means small, poorly fitted or top-dose-only effect, or another doubt; inactive means no such curve, though single readings can be large; an effect the other way counts as inactive or inconclusive. Unless noted, on the % scale 0 is the no-effect control and ±100 the full control effect.
SMILES,RGS12 GoLoco inh,GCN5L2 inh,PI4K2A inh,PI5P4Ka inh,Tb PGK inh,Pin1 inh
Cc1cc(N=Nc2ccccc2C(=O)O)c(C)c(C)c1O,124%,-13%,-1,-51*,-3%,105%
c1cncc(CNc2ncnc3ccc(-c4ccoc4)cc23)c1,26%,28µM*!,-3,x,i,10%
COc1ccc(C(=O)NCCn2cc(SCC(=O)Nc3nnc(C)s3)c3ccccc32)cc1,x,x,5,x,-3%,-1%
CC1(COc2ccc(C[C@H]3SC(=O)NC3=O)cc2)CCCCC1,-5%,35µM*,x,x,x,x
CNC(=O)c1c(C)[nH]c(=S)c(C#N)c1-c1ccco1,-12%,-16%,-10,u,7%,u
COc1ccccc1-c1cn[nH]c(=S)n1,-5%,-16%,-5,-70*,-1%,2%
C=CC1=C(C)C2=Cc3c(C=C)c(C)c4[n]3[Sn+2][n]3c(c(C)c(CCC(=O)O)c3=CC3=NC(=C4)C(C)=C3CCC(=O)O)=CC1=N2,1.4µM*,u,x,x,x,x
Cc1ccc(-c2ccc(/C=C3/NC(=O)NC3=O)o2)cc1[N+](=O)[O-],11%,-13%,-4,-10,6%,u
CC1=CC(C)C2COC(c3ccc[n+](C)c3)C1C2C (stereo unspecified),28µM*,-2%,-5,1,-9%,-1%
O=S(=O)(c1ccc2oc(=S)[nH]c2c1)N1CCOCC1,x,-20%,-3,-69*,-2%,-1%
Nc1ncnc2c1ncn2C1O[C@H](CO)[C@@H](O)[C@@H]1O (stereo partly specified),x,-4%,-12,-2,-4%,-6%
O=C(CN(Cc1ccccc1C(F)(F)F)C(=O)CNC(=O)c1ccco1)NC1CCCC1,6%,-5%,-7,15,i,-1%
CCN(CC)S(=O)(=O)c1ccc(N=NC2=C(O)CCCC2=O)cc1,x,-15%,-2,0,i,-2%
O=C(c1cc(-c2cccc(Cl)c2)on1)N1CCCCCC1,x,-7%,-2,-11,-6%,8%
COc1ccccc1C(=O)NC(=S)NNC(=O)c1sc2ccccc2c1Cl,-21%,40%,1,-52*,7%,0%
COCCN(Cc1nc2ccccc2c(=O)[nH]1)C(=O)COc1ccccc1-c1ccccc1,x,-12%,-4,-7,-5%,7%
CN1CCc2cccc3c2[C@@H]1Cc1ccc(O)c(O)c1-3,7%,-12%,-10,-61*,-8%,-10%
CCCCCC#CCC#CCC#CCC#CCCCC(=O)O,51%,2.2µM*,x,x,x,x
CN1CCN(C2=C(Cl)C(=O)C(c3cnc(N4CCCCC4)s3)=C(Cl)C2=O)CC1,5%,-26%,-17,-89*,0%,-20%
Cn1c(=O)c(-c2cc(F)cc(F)c2)nc2cnc(Oc3ccccc3)nc21,8%,-5%,x,x,x,x
Oc1ccc(/C=C\c2cc(O)cc(O)c2)cc1,7%,0%[21.4 µM],x,x,x,x
O=C(CSc1ncnc2nc[nH]c12)c1ccccc1,4%[14.2 µM],8%,0,-5,-4%,1%
Cc1cc(N/N=C/c2ccc(O)cc2)nc(NS(=O)(=O)c2ccccc2)n1,1%,-11%,-7,-55*,25µM*,u
COc1ccccc1-n1cnnc1SCC(=O)c1c[nH]c2ccccc12,8%,-6%,1,-56*,3%,1%
Cc1ccc(C)c(NC(=O)c2cc(S(=O)(=O)NCc3ccccc3)ccc2F)c1,x,-4%,-10,x,4%,5%
CCCSc1ccc2nc(-c3ccccc3)cn2c1,0%,15%,-68*,-14,u,5%
O=C(NCC(=O)N1CCN(C(=O)c2ccccc2)CC1)c1ccc(Cl)cc1Cl,x,1%,6,3,i,0%
Clc1ccc(-c2nnc3sc(-c4ccc(Br)o4)nn23)cc1,16%,-4%,5,-15,-1%,u

# Screens from PubChem.
